For 23 compounds, Potency results are on record in PubChem BioAssay (NCATS).

Calls of active or inactive are those of the source. A call without a number means that no potency is given here. Calls follow the shape of the dose curve; as a rule, active = well fitted activation curve with a large enough effect; inconclusive = small, poorly fitted or top-dose-only effect; inactive = flat fitted curve, though single readings scatter.
Potency is read from the fitted curve at half-maximal effect.

This test is described as follows: Cellular Toxicity (caspase-3) N2a (AID 665).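 Also: compound exposure lasted 16 h at 37 °C before readout.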 The settings on record: N2a cells, luminescence; Potency: caspase-3 activation; series mostly up to 92.2 µM. The source says:
NIH Chemical Genomics Center [NCGC]
NIH Molecular Libraries Screening Centers Network [MLSCN]
National Institutes of Environmental Health Sciences [NIEHS]
National Toxicology Program [NTP]
We have developed a 1536-well cell-based assay for quantitative high throughput screening (qHTS) against a number of cell lines to determine in vitro caspase 3/7 activity of small molecules. This particular assay uses the N2a cell line which is derived from mouse neuroblastoma.
NCGC Assay Protocol Summary:
The Caspase-Glo 3/7 assay (Promega) is a homogeneous method to measure caspase-3 and caspase-7 activities in cultured cells. The quantitation of caspase 3/7 activity is based on the cleavage of a peptide-aminoluciferin substrate. After caspase cleaves the substrate the free aminoluciferin is liberated and serves as the substrate of luciferase, which generates the light. The luminescent signal is proportional to the amount of caspase 3/7 activity present.
Using the Caspase-Glo 3/7 assay, the amount of caspase 3/7 activity was measured in the N2a cells with complete culture medium following compound treatment for 16 hours. The assay was performed in opaque white 1536-well plates. In the screen, staurosporine and doxorubicin were used as positive controls. Library compounds were measured for their ability to cause the activation of caspase 3/7 in the cell line, as reflected by an increase in luminescence signal, in a concentration-dependent manner. Data were normalized to the controls for basal activity (DMSO only) and 100% stimulation (10 uM staurosporine). AC50 values were determined from concentration-response data modeled with the standard Hill equation.
qHTS protocol for caspase 3/7 assay in mouse N2a cell line
[Step] [Parameter] [Value] [Description]
1. Reagent; 5 uL; 1500 mouse N2a cells/well
2. Time; 5 hr; 37 °C incubation
4. Controls; 23 nL; doxorubicin 7 pM to 100 uM & staurosporine 1.4 pM to 20 uM
5. Time; 16 hr; 37 °C incubation
6. Reagent; 5 uL; Caspase-Glo 3/7 reagent
7. Time; 1 hr; Room Temperature
8. Detection; Luminescence; Viewlux plate reader
Keywords: caspase 3/7, apoptosis, mouse N2a cell line, luminescence, NTPHTS, NTPHTS_NCGC, NIEHS, EPA, DSSTox, MLSMR, MLSCN, NIH Roadmap, qHTS, NCGC
For the compound `NCCO`, the Potency entry is “inactive”.

Turning to `c1ccc2sc(SSc3nc4ccccc4s3)nc2c1`, the Potency entry was “inactive”.

As to `O=C(O)c1cc(O)c(O)c(O)c1`, the Potency entry was “inactive”.

Turning to `CN1CCC[C@H]1c1cccnc1`, the Potency entry is “inactive”.

Take `O=C(O)/C=C\C(=O)O`: the Potency entry was “inactive”.

Regarding `CN(C)CCC(c1ccc(Cl)cc1)c1ccccn1` (stereo not drawn), the Potency entry is “inactive”.

As to `O=C1CN(/N=C/c2ccc([N+](=O)[O-])o2)C(=O)N1`, the Potency entry was “inactive”.

Regarding `c1cnc2c(c1)ccc1cccnc12`, the Potency result is “inactive”.

With `CC1(C)S[C@@H]2[C@H](NC(=O)[C@H](N)c3ccccc3)C(=O)N2[C@H]1C(=O)O`, the Potency result was “inactive”.

With `CN(C)c1ccc(N=NS(=O)(=O)O)cc1`, the Potency result is “inactive”.

Take `C#C[C@]1(O)CC[C@H]2[C@@H]3CCc4cc(O)ccc4[C@H]3CC[C@@]21C`: the Potency entry was “inactive”.

For `CN(C)c1ccc(C(=C2C=CC(=[N+](C)C)C=C2)c2ccccc2)cc1`, the Potency was 0.0794 µM (active).

With `Nc1ccc([N+](=O)[O-])cc1O`, the Potency entry is “inactive”.

Turning to `O=c1cc(-c2ccccc2)oc2ccccc12`, the Potency entry is “inactive”.

As to `COc1cc(CNC(=O)CCCC/C=C/C(C)C)ccc1O`, the Potency entry is “inactive”.

Take `CCCOC(=O)c1ccc(O)cc1`: the Potency entry is “inactive”.

For the compound `CCCCCCCCCCCCCCCCCC(=O)O`, the Potency result is “inactive”.

On to `CC(C)NCC(O)COc1cccc2ccccc12` (stereo not drawn), for which the Potency entry is “inactive”.

As to `Nc1ccc(O)c([N+](=O)[O-])c1`, the Potency result is “inactive”.

Consider `Nc1ccc(O)c(C(=O)O)c1`, for which the Potency entry was “inactive”.

For the compound `Nc1nc2ccc([N+](=O)[O-])cc2s1`, the Potency entry is “inactive”.

In the case of `S=c1[nH]c2ccccc2s1`, the Potency entry was “inactive”.

`Oc1ccccc1O`: the Potency result was “inactive”.
